High-throughput results (PubChem)
Shown are actives, neighbours in structure and some others; about 2.5% of the full set was active somewhere.
ASK1 inh: human ASK1 kinase inhibition, primary screen; Q99683; 22,000 tested, 0.99% active; AlphaScreen MKK6 phosphorylation by ASK1, luminescence; inhibition, % at 7.44 µM; in the data active = inhibition above about 35%
ULK1 inh: blocks human autophagy kinase ULK1 | O75385 | AlphaScreen Atg13 phosphorylation by ULK1, luminescence | inhibition, % at 5.96 µM | 30,000 tested, 1.9% active | AID 1259251; in the data active = inhibition above about 43%
TruHits interf: counter-screen for ASK1 inhibitors: AlphaScreen optical interference; AID 1159604; IC50, µM; 220 tested, 20% active; shares compounds with ASK1 inh; AlphaScreen TruHits beads, signal interference counterscreen;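 active = IC50 of 10 µM or lower in the counterscreen; inactive = IC50 above 10 µM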;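 also: loss of AlphaScreen light from TruHits beads alone with no ASK1 enzyme present; potency of signal reduction so a low IC50 flags an assay artifact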
Large screens that a line does not name were inactive (follow-up assays come after a bar, where shown).

c1cc(Nc2ccc3c(c2)OCO3)nc(Nc2ccc(N3CCOCC3)cc2)n1	ASK1 inh 48 | TruHits interf inactive
c1ccc2c(c1)CCN(c1nccc(Nc3ccc(N4CCOCC4)cc3)n1)C2	ASK1 inh 50 | TruHits interf inactive
OCC(CO)(CO)NCC(O)COc1ccccc1 (configuration not stated)	none (no result: ASK1 inh)
CCn1c(=O)[nH]c2ncnc(-c3ccc(NC(=O)Nc4cccc(C(=O)NC(C)C)c4)cc3)c21	none
Oc1ccc(CCNc2nc(Nc3ccncn3)nc3c2ncn3-c2ccsc2)cc1	none
Cn1cnnc1-c1ccc(Nc2nccc(-c3cc(C#N)cc(N4CCOCC4)c3)n2)cc1	none
c1ccc(Nc2ccnc(N3CCN(Cc4ccc5c(c4)OCO5)CC3)n2)cc1	none
Cc1ccc(S(=O)(=O)/N=C2/C(Cl)=C(Cl)C(=O)c3ccccc32)cc1	none (no result: ASK1 inh)
COc1ccc(CNc2nc(Nc3ccc(OC)cc3)nc3c2ncn3C(C)C)cc1	none
CN1CCN(c2ncn(-c3ccc(Nc4ncc(F)c(-c5cccc(N6CCOCC6)c5)n4)cc3)n2)CC1	none
COc1cc(NC(=O)c2cccc(-n3cc(NC(=O)Nc4ccccc4)cn3)c2)cc(OC)c1OC	none
O=C(NCCOc1ccccc1)c1cccc(Nc2ccncn2)c1	none
COc1ccc(CCNC(=O)c2ccnc(Nc3cccc(N(C)C)c3)c2)cc1	ASK1 inh 41 | TruHits interf inactive
COc1cc(N2CCOCC2)ccc1Nc1cc(Nc2cccc3c2C(=O)N(C)C3)c(C(F)(F)F)cn1	none
CC(C)n1cnc2c(NCCO)nc(-c3ccc(C(=O)N4CCN(C)CC4)cc3)nc21	none
O=C(NCCCN1CCCC1=O)c1csc(Nc2nccc3ccccc23)n1	none
COc1ccc(-c2nc(N)c3ncn(-c4ccsc4)c3n2)cc1	none
Cc1cc(Nc2ccccc2)nc(Nc2ccncn2)n1	none
Nc1cccc(-c2nc3ncnc(Nc4ccc(N5CCOCC5)cc4)c3[nH]2)c1	ASK1 inh 36 | TruHits interf inactive
COc1cc(NC(=O)c2cccc(-n3cc(NC(=O)Nc4c(C)cccc4Cl)cn3)c2)cc(OC)c1OC	ASK1 inh 40 | TruHits interf inactive
